Assay [1] concerns Wnt5a (protein binding on small-molecule microarray). In words: Wnt5a binders on small-molecule microarray, primary screen, biophysical, 635/667 nm fluorescence (AID 1142).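 Note: fluorescence read at 667 nm with signal to noise per printed feature.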 The conditions noted are these: 635 nm fluorescence, higher = more signal.
The nature of assay [2]: cell viability in Huh7 cells, primary screen, cytotoxicity control for HCV replication inhibitor project, CellTiter-Glo luminescence, basal, 48 h (AID 1143).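 Note: Huh7 hepatoma cells carrying a hepatitis C replication reporter with no stimulus; test concentration not given here.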 The conditions noted are these: Huh7 HCV replicon, higher = more signal, called active from +8 up or from −8 down.
Assay [3] in a line: P. aeruginosa biofilm formation inhibitors, primary screen, PAO1 strain, BacTiter-Glo luminescence, LB-PBS (AID 1144). The conditions noted are these: 12 h, higher = more signal.
The nature of assay [4]: CREB reporter modulators without forskolin, primary screen, cell-based, PC12, CRE-LacZ reporter, unstimulated (AID 1145). The conditions noted are these: no forskolin, luminescence, 4.5 h, higher = more signal, called active from +8 up or from −8 down.
Assay [5] in a line: CREB reporter modulators under forskolin, primary screen, cell-based, PC12, CRE-LacZ reporter, forskolin-stimulated (AID 1146).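 Note: PC12 cells with 6xCRE LacZ reporter stimulated by forskolin 10 µM; beta-galactosidase reporter signal reflecting CREB driven transcription.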 The conditions noted are these: luminescence, 4.5 h, higher = more signal, called active from +8 up or from −8 down.
Assay [6] deals with Streptavidin (Streptomyces avidinii) (UniProt P22629). Nature of the assay: streptavidin binders on small-molecule microarray, primary screen, artefact control for SMM compound annotation, biophysical, 635/667 nm fluorescence (AID 1147).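 Note: signal reflects streptavidin binding to arrayed compounds as a control protein.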 The conditions noted are these: streptavidin binding, higher = more signal.
Assay [7] is described as follows: small-molecule binders of probe aInhba, primary screen, biochemical, small-molecule microarray, 635/667 nm fluorescence (AID 1148).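 Note: score merges 667nm spot fluorescence with signal-to-noise for antibody binding to printed compounds.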 The conditions noted are these: higher = more signal.
In assay [8] the target is Torsin-1A (Homo sapiens) (UniProt O14656). Nature of the assay: torsin A binders from cell lysate, primary screen, small-molecule microarray, wild-type, 635/667 nm (AID 1149). The conditions noted are these: COS7 hTOR1A-WT lysate, 635 nm fluorescence, higher = more signal.
The target is the same in assay [9]. In words: small-molecule binders of mutant TOR1A in lysate, primary screen, cell lysate, small-molecule microarray, COS7 lysate, 635/667 nm fluorescence (AID 1150).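 Note: score pools 667 nm emission and signal to noise measuring lysate protein binding.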 The conditions noted are these: COS7 hTOR1A mutant lysate, 635 nm fluorescence, higher = more signal.
Assay [10] deals with Sonic hedgehog protein (Shh). Nature of the assay: small-molecule binders of Shh protein, primary screen, biochemical, small-molecule microarray, 635/667 nm fluorescence (AID 1151).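 Note: Shh protein binding to compounds spotted on small-molecule microarray slides; score combines spot fluorescence intensity with signal-to-noise across triplicate slides.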 The conditions noted are these: small-molecule microarray binding, 635 nm fluorescence; higher = more signal.
Assay [11] can be described thus: E. coli DRC41 culture turbidity changes, primary screen, E. coli filamentation inducer project, strain DRC41, OD650, 48 h (AID 1152).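 Note: E. coli MC1000 strain DRC41 lacking acrAB efflux pump and sulA.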 The conditions noted are these: E. coli DRC41 (acrAB sulA), higher = more signal, called active from +8 up or from −8 down.
The nature of assay [12]: small-molecule binders of probe aLefty1, primary screen, biochemical, small-molecule microarray, 635/667 nm fluorescence (AID 1153).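 Note: score merges spot fluorescence with signal-to-noise ratio from the scanned slide images.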 The conditions noted are these: higher = more signal.
The nature of assay [13]: PSAC antagonists in infected red cells, primary screen, cell-based, P. falciparum Indochina, OD700, 1 h (AID 1154). The conditions noted are these: P. falciparum Indochina infected RBC osmotic lysis, higher = more signal, called active from +8 up or from −8 down.
Assay [14] in a line: PSAC antagonists in infected red cells, primary screen, cell-based, P. falciparum Indochina, OD700, 2 h (AID 1155).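 Note: lysis reports solute entry through the parasite surface anion channel PSAC; channel blockers reduce lysis of infected cells.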 The conditions noted are these: P. falciparum Indochina infected erythrocytes, osmotic lysis OD700; higher = more signal, called active from +8 up or from −8 down.
Assay [15] is described as follows: osmotic lysis modulators in infected erythrocytes, primary screen, PSAC antagonist project, cell-based, P. falciparum Indochina, OD700, 3 h (AID 1156). The conditions noted are these: higher = more signal, called active from +8 up or from −8 down.
Assay [16] in a line: PSAC antagonists in infected red cells, primary screen, cell-based, P. falciparum Indochina, OD700, 18 h (AID 1157). The conditions noted are these: P. falciparum Indochina infected erythrocytes, osmotic lysis OD700, 18 h; higher = more signal, called active from +8 up or from −8 down.
Assay [17] can be described thus: modulators of S6 phosphorylation in cells, primary screen, cell-based, A549, cytoblot, luminescence, serum-stimulated (AID 1158).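 Note: serum-stimulated A549 lung adenocarcinoma cells; signal is phosphorylated S6 detected by cytoblot immunostaining with HRP secondary.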 The conditions noted are these: A549 phospho-S6 cytoblot, 5 h, higher = more signal.
Assay [18] has as its target NADPH oxidase 2 (Homo sapiens) (UniProt P04839). In words: NOX2-dependent H2O2 signal modulators, primary screen, NOX inhibitor project, cell-based, HEK293-NOX2, PMA-stimulated, Amplex Red fluorescence (AID 1159). Note: test concentration not given here. The conditions noted are these: 45 min, higher = more signal, called active from +8 up or from −8 down.
The target of assay [19] is NADPH oxidase 4 (Homo sapiens) (UniProt Q9NPH5). Nature of the assay: NOX4-dependent H2O2 signal modulators, primary screen, NOX inhibitor project, cell-based, HEK293-NOX4, tetracycline-induced, Amplex Red fluorescence (AID 1160). The conditions noted are these: 45 min, higher = more signal, called active from +8 up or from −8 down.
The target of assay [20] is NADPH oxidase 5 (Homo sapiens) (UniProt Q96PH1). In words: NOX5-dependent H2O2 signal modulators, primary screen, NOX inhibitor project, cell-based, HEK293-NOX5, Amplex Red fluorescence (AID 1161). The conditions noted are these: HEK293-NOX5, ionomycin, 45 min, higher = more signal.

The record followed here is PubChem BioAssay.

Active and inactive are the calls of the source. Unless noted, the rule behind the calls is not given here.

Sequence of Torsin-1A (Homo sapiens) (O14656 whole entry, looked up): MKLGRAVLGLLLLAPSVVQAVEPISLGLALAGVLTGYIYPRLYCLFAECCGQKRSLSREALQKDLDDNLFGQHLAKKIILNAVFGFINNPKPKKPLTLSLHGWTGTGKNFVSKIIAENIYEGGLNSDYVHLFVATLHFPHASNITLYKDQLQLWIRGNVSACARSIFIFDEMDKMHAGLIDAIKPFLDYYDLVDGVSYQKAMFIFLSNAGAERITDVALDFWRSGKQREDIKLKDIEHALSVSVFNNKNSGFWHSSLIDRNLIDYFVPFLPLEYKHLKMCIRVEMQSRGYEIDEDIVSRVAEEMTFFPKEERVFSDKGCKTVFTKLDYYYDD
Sequence of NADPH oxidase 4 (Homo sapiens) (Q9NPH5 whole entry, looked up): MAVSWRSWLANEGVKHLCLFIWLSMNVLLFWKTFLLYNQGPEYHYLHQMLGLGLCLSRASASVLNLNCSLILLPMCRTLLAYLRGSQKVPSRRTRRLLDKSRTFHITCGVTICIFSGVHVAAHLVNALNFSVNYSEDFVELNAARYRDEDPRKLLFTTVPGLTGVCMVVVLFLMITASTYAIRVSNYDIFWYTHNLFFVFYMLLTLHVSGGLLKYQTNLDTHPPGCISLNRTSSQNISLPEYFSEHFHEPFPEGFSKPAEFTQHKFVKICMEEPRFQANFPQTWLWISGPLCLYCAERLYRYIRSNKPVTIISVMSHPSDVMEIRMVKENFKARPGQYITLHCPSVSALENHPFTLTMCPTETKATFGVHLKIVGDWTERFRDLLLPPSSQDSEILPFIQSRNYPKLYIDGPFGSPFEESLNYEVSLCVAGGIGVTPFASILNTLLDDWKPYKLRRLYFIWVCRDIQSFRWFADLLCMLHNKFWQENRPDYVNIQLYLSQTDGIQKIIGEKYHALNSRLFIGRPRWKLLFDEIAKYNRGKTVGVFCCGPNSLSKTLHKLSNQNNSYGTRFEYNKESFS
Sequence of Streptavidin (Streptomyces avidinii) (P22629 whole entry, looked up): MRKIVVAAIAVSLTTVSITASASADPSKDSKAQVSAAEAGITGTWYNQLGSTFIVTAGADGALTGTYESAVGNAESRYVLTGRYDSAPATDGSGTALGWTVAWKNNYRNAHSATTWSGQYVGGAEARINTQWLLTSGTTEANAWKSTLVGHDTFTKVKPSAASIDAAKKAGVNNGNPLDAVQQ
Sequence of NADPH oxidase 5 (Homo sapiens) (Q96PH1 whole entry, looked up): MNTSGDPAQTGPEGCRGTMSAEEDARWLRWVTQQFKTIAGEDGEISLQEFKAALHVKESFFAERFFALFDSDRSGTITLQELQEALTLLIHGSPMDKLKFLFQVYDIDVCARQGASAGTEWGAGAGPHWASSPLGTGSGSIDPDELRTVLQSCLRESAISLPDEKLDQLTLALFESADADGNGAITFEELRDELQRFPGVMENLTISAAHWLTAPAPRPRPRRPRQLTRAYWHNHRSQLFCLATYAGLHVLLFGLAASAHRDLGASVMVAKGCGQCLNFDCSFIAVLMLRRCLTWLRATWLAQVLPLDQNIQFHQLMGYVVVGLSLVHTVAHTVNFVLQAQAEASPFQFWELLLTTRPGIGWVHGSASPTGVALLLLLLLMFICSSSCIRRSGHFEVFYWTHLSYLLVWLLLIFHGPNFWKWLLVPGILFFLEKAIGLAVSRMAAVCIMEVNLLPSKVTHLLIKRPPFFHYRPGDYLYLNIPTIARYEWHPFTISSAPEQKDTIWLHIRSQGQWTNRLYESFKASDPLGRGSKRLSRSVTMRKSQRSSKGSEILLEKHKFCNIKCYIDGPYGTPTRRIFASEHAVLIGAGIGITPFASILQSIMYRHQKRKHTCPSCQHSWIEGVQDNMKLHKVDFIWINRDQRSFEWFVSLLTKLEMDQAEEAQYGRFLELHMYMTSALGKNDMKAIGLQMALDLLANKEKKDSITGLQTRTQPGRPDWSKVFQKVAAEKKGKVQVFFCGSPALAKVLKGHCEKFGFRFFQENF
Sequence of NADPH oxidase 2 (Homo sapiens) (P04839 whole entry, looked up): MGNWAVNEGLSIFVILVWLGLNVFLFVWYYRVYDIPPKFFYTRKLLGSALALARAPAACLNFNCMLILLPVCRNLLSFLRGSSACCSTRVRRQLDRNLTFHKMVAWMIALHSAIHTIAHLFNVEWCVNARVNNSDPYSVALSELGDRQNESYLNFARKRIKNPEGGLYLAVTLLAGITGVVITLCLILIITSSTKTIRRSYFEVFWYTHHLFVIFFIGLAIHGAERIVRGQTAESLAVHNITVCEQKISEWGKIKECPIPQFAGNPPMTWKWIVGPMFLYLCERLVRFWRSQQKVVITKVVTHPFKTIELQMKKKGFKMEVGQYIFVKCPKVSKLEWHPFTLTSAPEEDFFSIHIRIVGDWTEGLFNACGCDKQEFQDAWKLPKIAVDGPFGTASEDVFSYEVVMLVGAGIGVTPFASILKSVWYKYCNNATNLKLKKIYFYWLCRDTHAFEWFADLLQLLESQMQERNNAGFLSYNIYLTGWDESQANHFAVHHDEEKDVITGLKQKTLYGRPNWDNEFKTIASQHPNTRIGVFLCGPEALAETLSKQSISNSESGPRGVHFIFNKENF

Consider `CCOC(=O)C[C@H]1[C@H](OC(=O)c2ccccc2-c2ccccc2)[C@@H](NC(=O)c2ccc3ccccc3c2)c2cc(OCCCO)ccc2N1C(=O)Cc1ccc(OC)cc1`, for which the composite z-score is 0.23 in assay [1]; -0.0096 in assay [6]; -0.128 in [7]; 0.0216 in assay [8]; 0.768 in assay [9]; -0.314 in assay [10]. Further, the composite z-score in [12] is -0.241. Also, the z-score in [2] is 0.0138 (inactive); in assay [3], 0.619 (inactive); in [4] it was 3.37 (inactive); in assay [5], 0.654 (inactive); in [11] it was -0.878 (inactive); in assay [13] it was 4.15 (inactive). Besides, the z-score in assay [14] was 0.403 (inactive); in assay [15], -0.681 (inactive); in assay [16], 0.281 (inactive); in assay [17], 0.12; in assay [18], 0.0357 (inactive); in assay [19] it was 1.02 (inactive). Also, in [20], the z-score was 1.01.
For the compound `CCCCC(O)C1C=CC2C(=O)N(c3ccccc3)C(=O)C2N1Nc1ccc(C#N)cc1` (stereo not given), the composite z-score was -0.0416 in assay [1]; 0.718 in assay [6]; 0.545 in [7]; 0.242 in assay [8]; 0.179 in assay [9]; -0.492 in assay [10]. This compound had a composite z-score in [12] of 0.598. Besides, the z-score is 0.739 (inactive) in assay [2]; -1.25 (inactive) in assay [3]; 0.632 (inactive) in assay [4]; 0.719 (inactive) in assay [5]; -0.964 (inactive) in assay [11]; 16.7 (active) in assay [13]. Also, the z-score in assay [14] was 2.94 (inactive); in assay [15] it was 2.36 (inactive); in assay [16], 1.39 (inactive); in assay [17], -0.809; in assay [18], -0.444 (inactive); in assay [19] it was -4.26 (inactive). In [20], this compound gave a z-score of -1.98.
On to `COC(=O)C(CC#Cc1ccc2c(c1)[C@]1(C(=O)N2)[C@H](c2ccc(OCCO)cc2)N2[C@H](c3ccccc3)[C@H](c3ccccc3)OC(=O)[C@H]2[C@@H]1C(=O)N1CCCCCCC1)C(=O)OC`, for which the composite z-score in [1] was 1.33; in [6], 2.97; in [7] it was 1.88; in assay [8], 2.01; in assay [9], 1.9; in [10], 0.582. Moreover, in assay [12], the composite z-score was 2.67. In addition, the z-score is -1.99 (inactive) in assay [2]; -1.14 (inactive) in assay [3]; 0.622 (inactive) in [4]; -0.159 (inactive) in assay [5]; -0.598 (inactive) in [11]; 7.3 (inactive) in assay [13]. Also, the z-score is 1.59 (inactive) in assay [14]; 0.309 (inactive) in assay [15]; 0.712 (inactive) in [16]; -0.173 in assay [17]; 0.783 (inactive) in assay [18]; 0.196 (inactive) in assay [19]. The compound also registered a z-score in assay [20] of 1.44.
For `COC(=O)C[C@H]1O[C@@]2(C[C@@H]1[Si](C)(C)C)C(=O)N(C)c1ccccc12`, the composite z-score in assay [1] was 0.0074; in assay [6], 0.327; in assay [7], -0.0468; in [8], 0.185; in assay [9], 0.117; in assay [10], 1.44. In addition, the composite z-score in [12] was determined as 0.14. For the same compound, the z-score is -1.43 (inactive) in assay [2]; -0.355 (inactive) in assay [3]; 2.3 (inactive) in assay [4]; -0.923 (inactive) in [5]; 3.12 (inactive) in [11]; -1.14 (inactive) in assay [13]. Also, the z-score was -0.694 (inactive) in assay [14]; -1.23 (inactive) in [15]; -1.92 (inactive) in [16]; 0.953 in [17]; -0.465 (inactive) in [18]; 0.764 (inactive) in assay [19]. In addition, in [20], the z-score turned out to be 1.21.
Turning to `O=C1C[C@@](C(=O)NC2CC2)(c2ccc([N+](=O)[O-])cc2)[C@@H](c2ccc(CO)cc2)N1C1CCCCC1`, the composite z-score is 0.755 in [1]; -0.124 in assay [6]; -0.212 in assay [7]; -0.204 in assay [8]; 0.466 in assay [9]; 2.18 in assay [10]. Further, in [12], the composite z-score was 0.345. For the same compound, the z-score was -5.6 (inactive) in [2]; -2.4 (inactive) in assay [3]; 0.118 (inactive) in assay [4]; -0.0595 (inactive) in assay [5]; 1.25 (inactive) in assay [11]; 1.97 (inactive) in assay [13]. The z-score in [14] is -0.0047 (inactive); in assay [15], 0.736 (inactive); in [16] it was -0.115 (inactive); in assay [17], 3.97; in assay [18], -1.06 (inactive); in assay [19] it was -3.7 (inactive). The compound further displayed a z-score in [20] of -5.08.
For the compound `CC=CC(O)C1C=CC2C(=O)NC(=O)C2N1Nc1ccc(Cl)cc1Cl` (stereo not given), the composite z-score in assay [1] is -0.242; in assay [6] it was 0.0171; in assay [7], -0.176; in assay [8], 0.34; in [9], 0.0964; in assay [10] it was 0.443. The compound further came in with a composite z-score in [12] of 0.169. Moreover, the z-score is 0.323 (inactive) in assay [2]; 0.101 (inactive) in assay [3]; -0.133 (inactive) in assay [4]; 0.467 (inactive) in [5]; -1.56 (inactive) in assay [11]; 0.76 (inactive) in [13]. The z-score was 0.786 (inactive) in assay [14]; 0.0682 (inactive) in assay [15]; 1.29 (inactive) in [16]; -0.637 in assay [17]; -1.35 (inactive) in assay [18]; -4.61 (inactive) in assay [19]. In assay [20], this compound had a z-score of -3.02.
In the case of `CC(C)(C)N1CC=CC23O[C@@H]4/C=C\CCCOC(=O)C4[C@H]2C(=O)N(CCCCCO)[C@@H]3C1=O` (stereo not given in full), the composite z-score in assay [1] is -0.552; in assay [6] it was -0.573; in assay [7], -0.258; in [8] it was -0.185; in assay [9], -1.33; in assay [10], -0.58. In assay [12], this compound gave a composite z-score of -0.191. Moreover, the z-score was -0.0495 (inactive) in assay [2]; 1.27 (inactive) in [3]; 0.191 (inactive) in [4]; -0.311 (inactive) in assay [5]; -0.81 (inactive) in assay [11]; 0.373 (inactive) in [13]. Further, the z-score in [14] was 0.135 (inactive); in assay [15] it was -1.09 (inactive); in assay [16], 0.0116 (inactive); in assay [17], -0.786; in [18], 1.16 (inactive); in assay [19] it was 0.0398 (inactive). This compound also gave a z-score in [20] of 1.21.
On to `CC(C)OC(=O)CC(=O)CC(O)c1cccc([N+](=O)[O-])c1` (stereo not given), for which the composite z-score in [1] was 0.457; in [6], 1.14; in assay [7], -0.0221; in assay [8], -0.324; in assay [9], 2.75; in [10], -0.352. The same compound came in with a composite z-score in assay [12] of 0.318. Also, the z-score was -3.92 (inactive) in [2]; -2.34 (inactive) in [3]; -0.676 (inactive) in assay [4]; -0.185 (inactive) in [5]; 1.27 (inactive) in [11]; 3.27 (inactive) in [13]. Also, the z-score in assay [14] was 0.79 (inactive); in assay [15] it was -1.39 (inactive); in assay [16], -0.295 (inactive); in assay [17] it was 2.1; in assay [18] it was -0.068 (inactive); in assay [19], 0.147 (inactive). The same compound gave a z-score in assay [20] of 0.435.
